# How the values were obtained:
# Experiment in all cases: SPOT peptide array binding signal intensity (averaged, normalized) (arbitrary units (background-subtracted, floor 0; scale differs between SH3 domains)); higher = stronger binding of the SH3 domain to the peptide
# AgAbp1 = molecular target: AgAbp1
# Method in brief: (§1)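 GST-fused SH3 domains from four yeast species were expressed in E. coli BL21(DE3), purified on glutathione Sepharose and incubated at 10 μg/ml overnight at 4°C in TBS-based blocking buffer on cellulose membranes carrying synthetic 15-mer peptides, with cysteines replaced by serines. Bound protein was detected with anti-GST antibody, an HRP anti-mouse secondary and luminol, then imaged and quantified with Genespotter. Binding signal is the normalized, background-subtracted spot intensity averaged over replicates, in arbitrary units that differ between domains.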
# AgBbc1 = molecular target: AgBbc1
# Method in brief: as §1
# AgBem1-D1 = molecular target: AgBem1-D1
# Method in brief: as §1
# AgBzz1-D1 = molecular target: AgBzz1-D1
# Method in brief: as §1
# AgBzz1-D2 = molecular target: AgBzz1-D2
# Method in brief: as §1
# AgCyk3 = molecular target: AgCyk3
# Method in brief: as §1
# AgFus1 = molecular target: AgFus1
# Method in brief: as §1
# AgHof1 = molecular target: AgHof1
# Method in brief: as §1
# AgHse1 = molecular target: AgHse1
# Method in brief: as §1
# AgLsb1 = molecular target: AgLsb1
# Method in brief: as §1
# AgLsb4 = molecular target: AgLsb4
# Method in brief: as §1
# AgMyo5 = molecular target: AgMyo5
# Method in brief: as §1
# AgNbp2 = molecular target: AgNbp2
# Method in brief: as §1
# AgRvs167 = molecular target: AgRvs167
# Method in brief: as §1
# AgSho1 = molecular target: AgSho1
# Method in brief: as §1
# AgSla1-D1-D2 = molecular target: AgSla1-D1-D2
# Method in brief: as §1
# AgSla1-D3 = molecular target: AgSla1-D3
# Method in brief: as §1
# CaAbp1-D1 = molecular target: CaAbp1-D1
# Method in brief: as §1
# CaAbp1-D2 = molecular target: CaAbp1-D2
# Method in brief: as §1
# CaBbc1 = molecular target: CaBbc1
# Method in brief: as §1
# CaBem1-D1 = molecular target: CaBem1-D1
# Method in brief: as §1
# CaBzz1-D1 = molecular target: CaBzz1-D1
# Method in brief: as §1
# CaBzz1-D2 = molecular target: CaBzz1-D2
# Method in brief: as §1
# CaCyk3 = molecular target: CaCyk3
# Method in brief: as §1
# CaFus1 = molecular target: CaFus1
# Method in brief: as §1
# CaHof1 = molecular target: CaHof1
# Method in brief: as §1
# CaHse1 = molecular target: CaHse1
# Method in brief: as §1
# CaLsb1 = molecular target: CaLsb1
# Method in brief: as §1
# CaLsb4 = molecular target: CaLsb4
# Method in brief: as §1
# CaMyo5 = molecular target: CaMyo5
# Method in brief: as §1
# CaNbp2 = molecular target: CaNbp2
# Method in brief: as §1
# CaRvs167 = molecular target: CaRvs167
# Method in brief: as §1
# CaRvs167-3 = molecular target: CaRvs167-3
# Method in brief: as §1
# CaSho1 = molecular target: CaSho1
# Method in brief: as §1
# CaSla1-D1-D2 = molecular target: CaSla1-D1-D2
# Method in brief: as §1
# CaSla1-D3 = molecular target: CaSla1-D3
# Method in brief: as §1
# ScAbp1 = molecular target: ScAbp1
# Method in brief: as §1
# ScBbc1 = molecular target: ScBbc1
# Method in brief: as §1
# ScBem1-D1 = molecular target: ScBem1-D1
# Method in brief: as §1
# ScBzz1-D1 = molecular target: ScBzz1-D1
# Method in brief: as §1
# ScBzz1-D2 = molecular target: ScBzz1-D2
# Method in brief: as §1
# ScCyk3 = molecular target: ScCyk3
# Method in brief: as §1
# ScFus1 = molecular target: ScFus1
# Method in brief: as §1
# ScHof1 = molecular target: ScHof1
# Method in brief: as §1
# ScHse1 = molecular target: ScHse1
# Method in brief: as §1
# ScLsb1 = molecular target: ScLsb1
# Method in brief: as §1
# ScLsb2 = molecular target: ScLsb2
# Method in brief: as §1
# ScLsb3 = molecular target: ScLsb3
# Method in brief: as §1
# ScLsb4 = molecular target: ScLsb4
# Method in brief: as §1
# ScMyo3 = molecular target: ScMyo3
# Method in brief: as §1
# ScMyo5 = molecular target: ScMyo5
# Method in brief: as §1
# ScNbp2 = molecular target: ScNbp2
# Method in brief: as §1
# ScPex13 = molecular target: ScPex13
# Method in brief: as §1
# ScRvs167 = molecular target: ScRvs167
# Method in brief: as §1
# ScSho1 = molecular target: ScSho1
# Method in brief: as §1
# ScSla1-D1-D2 = molecular target: ScSla1-D1-D2
# Method in brief: as §1
# ScSla1-D3 = molecular target: ScSla1-D3
# Method in brief: as §1
# SpAbp1-D1 = molecular target: SpAbp1-D1
# Method in brief: as §1
# SpBbc1 = molecular target: SpBbc1
# Method in brief: as §1
# SpBzz1-D1 = molecular target: SpBzz1-D1
# Method in brief: as §1
# SpBzz1-D2 = molecular target: SpBzz1-D2
# Method in brief: as §1
# SpCyk3 = molecular target: SpCyk3
# Method in brief: as §1
# SpHof1 = molecular target: SpHof1
# Method in brief: as §1
# SpHof1-2 = molecular target: SpHof1-2
# Method in brief: as §1
# SpHof1-3 = molecular target: SpHof1-3
# Method in brief: as §1
# SpHse1 = molecular target: SpHse1
# Method in brief: as §1
# SpLsb1 = molecular target: SpLsb1
# Method in brief: as §1
# SpLsb4 = molecular target: SpLsb4
# Method in brief: as §1
# SpMyo1 = molecular target: SpMyo1
# Method in brief: as §1
# SpNbp2 = molecular target: SpNbp2
# Method in brief: as §1
# SpPex13 = molecular target: SpPex13
# Method in brief: as §1
# SpRvs167 = molecular target: SpRvs167
# Method in brief: as §1
# SpSla1-D1-D2 = molecular target: SpSla1-D1-D2
# Method in brief: as §1
# SpSla1-D3 = molecular target: SpSla1-D3
# Method in brief: as §1
binder,measurement,setting,value
TPTSGPPLLPPRNTM,SPOT peptide array binding signal intensity,AgAbp1,≤ 0
same,SPOT peptide array binding signal intensity,AgBbc1,128
same,SPOT peptide array binding signal intensity,AgBem1-D1,≤ 0
same,SPOT peptide array binding signal intensity,AgBzz1-D1,15
same,SPOT peptide array binding signal intensity,AgBzz1-D2,≤ 0
same,SPOT peptide array binding signal intensity,AgCyk3,6
same,SPOT peptide array binding signal intensity,AgFus1,≤ 0
same,SPOT peptide array binding signal intensity,AgHof1,21.2
same,SPOT peptide array binding signal intensity,AgHse1,65.5
same,SPOT peptide array binding signal intensity,AgLsb1,778
same,SPOT peptide array binding signal intensity,AgLsb4,5100
same,SPOT peptide array binding signal intensity,AgMyo5,124
same,SPOT peptide array binding signal intensity,AgNbp2,≤ 0
same,SPOT peptide array binding signal intensity,AgRvs167,801
same,SPOT peptide array binding signal intensity,AgSho1,≤ 0
same,SPOT peptide array binding signal intensity,AgSla1-D1-D2,≤ 0
same,SPOT peptide array binding signal intensity,AgSla1-D3,0.5
same,SPOT peptide array binding signal intensity,CaAbp1-D1,≤ 0
same,SPOT peptide array binding signal intensity,CaAbp1-D2,≤ 0
same,SPOT peptide array binding signal intensity,CaBbc1,153
same,SPOT peptide array binding signal intensity,CaBem1-D1,0.5
same,SPOT peptide array binding signal intensity,CaBzz1-D1,91
same,SPOT peptide array binding signal intensity,CaBzz1-D2,33.5
same,SPOT peptide array binding signal intensity,CaCyk3,1
same,SPOT peptide array binding signal intensity,CaFus1,25
same,SPOT peptide array binding signal intensity,CaHof1,4.75
same,SPOT peptide array binding signal intensity,CaHse1,100
same,SPOT peptide array binding signal intensity,CaLsb1,5.5
same,SPOT peptide array binding signal intensity,CaLsb4,5320
same,SPOT peptide array binding signal intensity,CaMyo5,36.8
same,SPOT peptide array binding signal intensity,CaNbp2,21
same,SPOT peptide array binding signal intensity,CaRvs167,2460
same,SPOT peptide array binding signal intensity,CaRvs167-3,≤ 0
same,SPOT peptide array binding signal intensity,CaSho1,5.5
same,SPOT peptide array binding signal intensity,CaSla1-D1-D2,185
same,SPOT peptide array binding signal intensity,CaSla1-D3,23.8
same,SPOT peptide array binding signal intensity,ScAbp1,≤ 0
same,SPOT peptide array binding signal intensity,ScBbc1,1
same,SPOT peptide array binding signal intensity,ScBem1-D1,≤ 0
same,SPOT peptide array binding signal intensity,ScBzz1-D1,3
same,SPOT peptide array binding signal intensity,ScBzz1-D2,≤ 0
same,SPOT peptide array binding signal intensity,ScCyk3,2
same,SPOT peptide array binding signal intensity,ScFus1,≤ 0
same,SPOT peptide array binding signal intensity,ScHof1,8
same,SPOT peptide array binding signal intensity,ScHse1,≤ 0
same,SPOT peptide array binding signal intensity,ScLsb1,1070
same,SPOT peptide array binding signal intensity,ScLsb2,65.5
same,SPOT peptide array binding signal intensity,ScLsb3,6040
same,SPOT peptide array binding signal intensity,ScLsb4,6540
same,SPOT peptide array binding signal intensity,ScMyo3,538
same,SPOT peptide array binding signal intensity,ScMyo5,80
same,SPOT peptide array binding signal intensity,ScNbp2,≤ 0
same,SPOT peptide array binding signal intensity,ScPex13,1680
same,SPOT peptide array binding signal intensity,ScRvs167,2570
same,SPOT peptide array binding signal intensity,ScSho1,1.5
same,SPOT peptide array binding signal intensity,ScSla1-D1-D2,268
same,SPOT peptide array binding signal intensity,ScSla1-D3,51.5
same,SPOT peptide array binding signal intensity,SpAbp1-D1,3
same,SPOT peptide array binding signal intensity,SpBbc1,≤ 0
same,SPOT peptide array binding signal intensity,SpBzz1-D1,176
same,SPOT peptide array binding signal intensity,SpBzz1-D2,1
same,SPOT peptide array binding signal intensity,SpCyk3,4.5
same,SPOT peptide array binding signal intensity,SpHof1,12.5
same,SPOT peptide array binding signal intensity,SpHof1-2,19
same,SPOT peptide array binding signal intensity,SpHof1-3,18.8
same,SPOT peptide array binding signal intensity,SpHse1,31.5
same,SPOT peptide array binding signal intensity,SpLsb1,1190
same,SPOT peptide array binding signal intensity,SpLsb4,6300
same,SPOT peptide array binding signal intensity,SpMyo1,156
same,SPOT peptide array binding signal intensity,SpNbp2,≤ 0
same,SPOT peptide array binding signal intensity,SpPex13,84.5
same,SPOT peptide array binding signal intensity,SpRvs167,2660
same,SPOT peptide array binding signal intensity,SpSla1-D1-D2,3
same,SPOT peptide array binding signal intensity,SpSla1-D3,4.5

# Source: the supplement of paper PMC4466140
